Eight molecules from PubChem BioAssay (Tox21) can be followed below.

Unmarked numbers belong to inactive results. Active and inactive are the calls of the source. Calls follow the shape of the full dose curve.
% is scaled to controls: 0 for no effect and ±100 for the full control effect; potency is read from the fitted curve at half-maximal effect.

For this experiment, the target named is Thyrotropin-releasing hormone receptor (Homo sapiens) (UniProt P34981). Kind of experiment: qHTS assay to identify small molecule agonists of the thyrotropin-releasing hormone receptor (TRHR) signaling pathway (AID 1346891). The conditions noted are these: TRHR-HEK293 calcium fluorescence, agonist mode; series mostly up to 57.6 µM; activation: at the top concentration. In outline: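 Agonist-mode intracellular calcium readout: kinetic fluorescence over 3 min at 1 s intervals after compound addition to TRHR-HEK293 cells (18 h seeded, 2 h dye-loaded at 37 C). Fifteen concentrations, triplicates.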
Thyrotropin-releasing hormone receptor (Homo sapiens), sequence (P34981 whole entry, looked up): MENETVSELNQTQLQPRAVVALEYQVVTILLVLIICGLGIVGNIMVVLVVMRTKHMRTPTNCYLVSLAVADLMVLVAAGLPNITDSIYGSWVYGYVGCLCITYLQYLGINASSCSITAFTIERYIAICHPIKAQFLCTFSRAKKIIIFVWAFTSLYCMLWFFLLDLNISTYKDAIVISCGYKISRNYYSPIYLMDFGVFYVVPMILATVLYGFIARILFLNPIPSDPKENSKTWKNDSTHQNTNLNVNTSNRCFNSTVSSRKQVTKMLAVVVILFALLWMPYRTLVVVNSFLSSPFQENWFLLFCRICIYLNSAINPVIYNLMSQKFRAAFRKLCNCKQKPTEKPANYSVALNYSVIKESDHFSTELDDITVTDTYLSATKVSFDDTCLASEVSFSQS
`O=C(O)COc1nc(Cl)c(Cl)cc1Cl`: the “activation” value is -0.728%. On to `CC(C)OC(=O)C(O)(c1ccc(Cl)cc1)c1ccc(Cl)cc1`, for which the “activation” value was 6.1%. As to `CC1(C)CC/C(=C/c2ccc(Cl)cc2)C1(O)Cn1cncn1` (stereo not drawn), the “activation” value is 2.65%. Same read-out and setting: as for `c1cc[c]([Sb]([c]2ccccc2)[c]2ccccc2)cc1`, the figure is 0.152%. For `[CH3][Hg][Cl]`, the Potency was 17.3 µM (active). As to `CC(C)(c1ccc(O)c(-c2ccccc2)c1)c1ccc(O)c(-c2ccccc2)c1`, the “activation” value was 5.01%.

`CC(C)OC(=S)S`: the “activation” value is 0.05%.

With `C=CC(=O)OCC(COC(=O)C=C)(COC(=O)C=C)COC(=O)C=C`, the “activation” value was -0.0004%.
